Measured values taken from PubChem BioAssay AID1777 (Sanford-Burnham Center for Chemical Genomics, 2009).
Out of some 280,000 compounds screened, about 50 (0.02%) were called active. Many of the other results were omitted from the sample, so actives are more common in it than they were. Measured potencies and affinities stand elsewhere. Values without a mark were called inactive. Rule as the data show it: active = activation above about 50% (passing the limit was not always enough); inactive = the rest.

target: Kappa-type opioid receptor (Homo sapiens) (UniProt P41145); assay: KOR agonists, beta-arrestin recruitment, primary screen, cell-based, luminescence, uHTS (AID 1777); conditions: at 10 µM, hits give high values
Sequence (P41145 whole entry, looked up): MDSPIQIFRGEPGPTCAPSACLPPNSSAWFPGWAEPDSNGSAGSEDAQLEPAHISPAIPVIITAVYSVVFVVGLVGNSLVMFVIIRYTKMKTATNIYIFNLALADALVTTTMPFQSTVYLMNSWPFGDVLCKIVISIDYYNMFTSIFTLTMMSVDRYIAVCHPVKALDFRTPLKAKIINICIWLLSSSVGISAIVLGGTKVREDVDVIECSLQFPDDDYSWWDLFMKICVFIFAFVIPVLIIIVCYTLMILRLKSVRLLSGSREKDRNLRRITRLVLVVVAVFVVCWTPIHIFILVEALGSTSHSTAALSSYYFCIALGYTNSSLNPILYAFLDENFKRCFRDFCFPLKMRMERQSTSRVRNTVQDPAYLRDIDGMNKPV

Row | SMILES | activation
1 | Cn1c(=O)c(=O)n(C)c2cc(S(=O)(=O)N3CCCC3C(=O)NCc3cccs3)ccc21 (stereo not drawn) | 1%
2 | CCCOC(=O)NC1C(NC(=O)OCCC)N(C)C(=O)N1C (stereo not drawn) | -2.1%
3 | Cc1c(NC(=O)c2cccc(S(=O)(=O)N3CCOCC3)c2)c(=O)n(-c2ccccc2)n1C | -7.9%
4 | O=C(c1ccc2c3n(nc2c1)-c1ccccc1CO3)N1CCOCC1 | 0.7%
5 | Cc1nc(C)c(NC(=O)OC(C)C)cc1NC(=O)OC(C)C | -4.7%
6 | O=C(NCc1cnc2ccccn12)C1CCC(=O)N(Cc2ccccc2F)C1 (stereo not drawn) | -0.5%
7 | O=C(c1ccc(Cl)cc1)N(Cc1ccccc1F)N1C(=O)CCCC1=O | -0.9%
8 | COc1ccc(C(=O)CSc2nnc(-c3ccc(S(=O)(=O)N4CCOCC4)cc3)o2)cc1 | 50.2% (active)
9 | O=C(Cc1cccs1)N(Cc1cccs1)C1(C(=O)NC2CCCC2)CCCCC1 | -2.8%
10 | O=C(NCC1CCCO1)C1CC(=O)N(c2cccc(Cl)c2)C1 (stereo not drawn) | 5.7%
11 | Cc1ccc(C)c2[nH]c(=O)c(CN(Cc3ccc4c(c3)OCO4)Cc3nnnn3Cc3ccco3)cc12 | 10.8%
12 | Brc1ccc(CSc2nnc(-c3cnccn3)n2Cc2ccco2)cc1 | 41.3%
13 | COc1ccc(NC2=NCCCCC2)cc1 | -4.3%
14 | CCCCCCCCCCCCOC1OC(CO)C(O)C(O)C1NC(C)=O (stereo not drawn) | -0.9%
15 | CC(=O)N(Cc1ccco1)C1(C(=O)NC2CCCCC2)CCCCC1 | 2.1%
16 | OCCCCNCc1ccc(OCc2ccc(Cl)cc2Cl)cc1 | 3.1%
17 | CCn1c(=O)c(C2=NS(=O)(=O)c3ccccc3N2)c(O)c2ccccc21 | 54.2% (active)
18 | C(=C\c1ccccc1)/CSc1nnc(-c2ccccc2)n1Cc1ccco1 | 3.8%
19 | OCCNCc1ccc(OCc2ccc(Cl)cc2Cl)cc1 | -6.2%
20 | COc1ccccc1NC(=O)CSc1nnc(-c2ccccn2)n1Cc1ccco1 | 17.1%

Row | SMILES | activation
21 | O=C(c1cnccn1)N(Cc1cccs1)C1(C(=O)NC2CCCC2)CCCCC1 | 30.1%
22 | O=C(CSc1nnc(-c2ccccn2)n1Cc1ccco1)c1ccccc1 | 15.7%
23 | O=C(c1cnccn1)N(Cc1cccs1)C1(C(=O)NC2CCCCC2)CCCCC1 | 64.7% (active)
24 | O=C(c1ccc([N+](=O)[O-])cc1)N(Cc1ccc(Cl)cc1Cl)N1C(=O)CCCC1=O | -0.8%
25 | COc1ccc(OC)c2[nH]c(=O)c(CCNC(=S)NC(C)(C)C)cc12 | -9%
26 | CCCSc1nnc2n(Cc3ccccc3)c(=O)c3c4c(sc3n12)CCC4 | 69.7% (active)
27 | COc1cc(S(=O)(=O)NC2CCCC2)ccc1-n1cnnn1 | -0.2%
28 | Oc1cccc(C(O)CNCc2ccc(OCc3ccc(Cl)cc3Cl)cc2)c1 (stereo not drawn) | 103% (active)
29 | CC(=O)Nc1ccc(NC(=O)c2ccc(COc3ccc4c(C)cc(=O)oc4c3)cc2)cc1 | 0.2%
30 | CN(C)CC(C)(C)CNC(=O)C1CCN(CCCc2ccccc2)CC1 | -5.3%
31 | CC(C)(C)c1cc(C(=O)NC2CC2)n(Cc2ccc(F)cc2)n1 | -4.7%
32 | Cc1cc(=O)cc(C)n1-c1ccc(Cl)cc1 | 1.5%
33 | Cc1ccc(C(C)NC(=O)c2cc(C)oc2C)cc1 (stereo not drawn) | 8.6%
34 | CC1(C)Cc2c(cnn2-c2cccc(F)c2)C(NC(=O)c2csnn2)C1 (stereo not drawn) | 5.1%
35 | NC(=O)CSc1nnc(-c2ccccn2)n1Cc1ccco1 | 2.2%
36 | O=C(c1ccc(=O)[nH]c1)N(Cc1ccco1)C1(C(=O)NC2CCCCC2)CCCCC1 | -2.7%
37 | CCOc1ccc(-n2nnc3c(=O)n(CC(=O)c4ccccc4)cnc32)cc1 | 52.9% (active)
38 | O=C(Cc1cccs1)N(Cc1cccs1)C1(C(=O)NC2CCCCC2)CCCCC1 | -1.5%
39 | CC(=O)N1CCC(C(=O)NC2CC(C)(C)Cc3c2cnn3-c2ccc(F)cc2)CC1 (stereo not drawn) | -2.2%
40 | Cc1ccccc1NC(=S)N(Cc1cccs1)C1CCCC1 | 4.8%

Row | SMILES | activation
41 | Cc1ccc(N2C(=O)C(c3c(C)[nH]n(-c4ccccc4)c3=O)(C(F)(F)F)C3=C2CC(C)(C)CC3=O)cc1 (stereo not drawn) | -2.8%
42 | COc1ccc(-n2c(C)cc(C(=O)COc3ccc(-n4cnnn4)cc3)c2C)cc1 | 3.1%
43 | Cc1ccc(O)c(N=Nc2ccc(S(=O)(=O)N3CCCC3)cc2)c1 | -0.2%
44 | CCOc1nc(NC2CCCC2)nc(N2CCC(C)CC2)n1 | -3.8%
45 | O=C(CCCCCBr)N1CCC(CC2CC(c3ccc(Cl)cc3)=NO2)(C(=O)NCC2CCCCC2)CC1 (stereo not drawn) | -0.1%
46 | N#C/C(=C\c1ccc(-c2ccccc2Cl)o1)C(=O)Nc1nc2ccccc2s1 | -1.8%
47 | O=C(CSc1nc2ccc([N+](=O)[O-])cc2[nH]1)c1ccc2ccccc2c1 | -0.1%
48 | CC[C@@H](C(=O)[C@@H](C)[C@@H](O)[C@H](C)CCc1ccc(C)c(O)c1C(=O)O)[C@H]1O[C@](CC)([C@H]2CC[C@](O)(CC)[C@H](C)O2)C[C@@H]1C | 83.4% (active)
49 | O=C(C(Cc1ccccc1)n1cccc1)N1CCN(c2ccccc2)CC1 (stereo not drawn) | -3.7%
50 | O=C(c1ccc(S(=O)(=O)N2CCCC2)cc1)N1CCC(CN2C(=O)c3cccc4cccc(c34)C2=O)CC1 | 0.7%
51 | CCOc1ccccc1NC=C1C(=O)OC(C)(C)OC1=O | 4.4%
52 | CCOc1ccc(-n2c(=O)c3sccc3n(CC(=O)NCC3CCCO3)c2=O)cc1 (stereo not drawn) | -4.3%
53 | CCNS(=O)(=O)c1ccc(CCC(=O)Nc2ccccc2C(=O)OC)cc1 | -1.4%
54 | Cn1c(=O)c2c(nc(Oc3ccc4c(c3)OCO4)n2Cc2ccc(Cl)cc2)n(C)c1=O | 62.7%
55 | COC(=O)c1ccc(NC(=S)N(Cc2cccnc2)Cc2ccco2)cc1 | -0.8%
56 | CC(Sc1nnc(COc2ccccc2)n1Cc1ccccc1)C(=O)O (stereo not drawn) | 1.6%
57 | Cc1cccc2cc(CN(Cc3cccs3)C3(c4nnnn4C4CCCC4)CCCC3)c(=O)[nH]c12 | 9.6%
58 | Clc1cccc(CSc2nnc(-c3cccnc3)n2Cc2ccco2)c1 | -4.9%
